Consider 7 compounds from PubChem BioAssay (EPA / NIEHS).

As usually defined, the AC50 is the concentration at which the activity in the assay is half-maximal.

Assay [1] in a line: ATG_PBREM_CIS: Attagene CIS-FACTORIAL HepG2 Assay for human Phenobarbital-responsive Enhancer Module (PBREM) (AID 2282955). Conditions: HepG2 PBREM cis-reporter, Attagene multiplexed transcription; actives raise or lower the signal. The gist of the method: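 Readout: reporter mRNA, fluorescent RT-PCR fragments separated by capillary electrophoresis. System: HepG2 transiently transfected with cis-regulated reporter units. Exposure: 24 h. Analysis: bidirectional, DMSO baseline.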

Assay [2] deals with Paired box protein Pax-6 (Homo sapiens) (UniProt P26367). The assay is described as follows: ATG_Pax6_CIS: Attagene CIS-FACTORIAL HepG2 Assay for human Paired Box 6 (PAX6) (AID 2282956). Conditions: HepG2 CIS-FACTORIAL PAX6 reporter transcription, RNA readout; actives raise or lower the signal. In outline:
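DMSO-referenced bidirectional fits of reporter mRNA fluorescence; HepG2 with transient cis-promoter MRTUs, 24 h post-dose, RT-PCR plus capillary electrophoresis detection.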

Assay [3] in a line: ATG_PXRE_CIS: Attagene CIS-FACTORIAL HepG2 Assay for human Pregnane X Receptor Element (PXRE) (AID 2282957). Particulars: HepG2 Attagene CIS-FACTORIAL PXRE reporter, mRNA; actives raise or lower the signal. In outline:
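Read-out: fluorescence of reporter-specific RT-PCR products resolved by capillary electrophoresis, fitted bidirectionally relative to DMSO. Human HepG2 liver cells carried transfected cis-promoter reporter units and were exposed to chemicals for 24 h.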

Assay [4] in a line: ATG_PPRE_CIS: Attagene CIS-FACTORIAL HepG2 Assay for human Peroxisome Proliferator-activated Response Element (PPRE) (AID 2282958). Particulars: HepG2 PPRE cis-element reporter, Attagene transcription factor profiling; actives raise or lower the signal. The gist of the method:
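After human HepG2 hepatoma cells were transiently transfected with cis-promoter reporter constructs, they were exposed to test chemicals for 24 hours. Reporter RNA was then reverse-transcribed, PCR-amplified, FAM-labeled, HpaI-digested and quantified by capillary electrophoresis.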

A short description of assay [5]: ATG_RORE_CIS: Attagene CIS-FACTORIAL HepG2 Assay for human RAR-related Orphan Receptor Element (RORE) (AID 2282959). Conditions: HepG2 Attagene cis-factorial RORE reporter, mRNA; actives raise or lower the signal. In outline: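 Measured here: transcript induction of a cis-regulated reporter in HepG2 cells transiently transfected via FuGene 6. After 24 h, RNA was processed by RT-PCR and fluorescent capillary electrophoresis; DMSO defined baseline activity.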

Assay [6] is described as follows: ATG_Sox_CIS: Attagene CIS-FACTORIAL HepG2 Assay for human SRY-box transcription factor (SOX) (AID 2282960). Particulars: HepG2 Attagene cis-factorial SOX reporter, mRNA; actives raise or lower the signal. The gist of the method:
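Using transiently transfected HepG2 cells, reporter transcription driven by cis elements was assessed 24 h after dosing. Signal was fluorescence of capillary-separated RT-PCR products, with DMSO defining baseline activity.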

Assay [7] concerns the target Transcription factor Sp1 (Homo sapiens) (UniProt P08047). The experiment in a line: ATG_Sp1_CIS: Attagene CIS-FACTORIAL HepG2 Assay for human Specificity Protein 1 (Sp1) (AID 2282961). Conditions: HepG2 Sp1 cis-reporter transcription, actives raise or lower the signal. In outline:
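After transient transfection of HepG2 cells with cis-promoter reporter units and 24 h chemical treatment, reporter transcripts were quantified by RT-PCR and capillary electrophoresis fluorescence. Gain- and loss-of-signal fitted against DMSO.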

Assay [8] deals with Signal transducer and activator of transcription 3 (Homo sapiens) (UniProt P40763). The experiment in a line: ATG_STAT3_CIS: Attagene CIS-FACTORIAL HepG2 Assay for human Signal Transducer and Activator of Transcription 3 (STAT3) (AID 2282963). Particulars: HepG2, Attagene cis-factorial STAT3 reporter transcription; actives raise or lower the signal. The gist of the method:
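Cis-factorial format: endogenous transcription factors in HepG2 drive transfected reporter units. After 24 h treatment, reporter RNA was reverse-transcribed, amplified, FAM-labelled and HpaI-digested before CE analysis; activity scored in both directions against DMSO.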

Assay [9] can be described thus: ATG_TA_CIS: Attagene CIS-FACTORIAL HepG2 Assay for human TA Basal Promoter (AID 2282964). Particulars: HepG2 Attagene CIS-factorial TA basal promoter reporter; actives raise or lower the signal. In outline:
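Multiplexed mRNA reporter assay, HepG2, 24 h. Reporter cDNA amplified, 6-FAM primer-extended, HpaI-cut, CE-sized; DMSO = negative control and baseline.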

Assay [10] in a line: ATG_TAL_CIS: Attagene CIS-FACTORIAL HepG2 Assay for human TAL Basal Promoter (AID 2282966).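 Further: background control endpoint measuring basal TAL promoter reporter mRNA not a specific factor.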 Conditions: HepG2 Attagene cis-factorial TAL promoter reporter; actives raise or lower the signal. In outline: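 HepG2, transient MRTU transfection, 24 h compound exposure; RNA → oligo(dT) RT → PCR → 6-FAM primer extension → HpaI digest → CE fluorescence. Bidirectional curve fit vs DMSO. Background-control readout.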

A short description of assay [11]: ATG_TGFb_CIS: Attagene CIS-FACTORIAL HepG2 Assay for human Transforming Growth Factor (TGF) (AID 2282967). Particulars: HepG2 Attagene CIS TGFb reporter, mRNA transcription; actives raise or lower the signal. The gist of the method: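 Transcript-level reporter readout: HepG2 transfectants, 24 h exposure, RNA to cDNA, reporter-specific PCR, fluorescent primer extension, capillary sizing against ROX standards. Gain- or loss-of-signal relative to DMSO.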

Assay [12] can be described thus: ATG_VDRE_CIS: Attagene CIS-FACTORIAL HepG2 Assay for human Vitamin D Receptor Element (VDRE) (AID 2282968). Particulars: HepG2 VDRE cis-reporter transcription, actives raise or lower the signal. The gist of the method: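 Measures endogenous factor activity through cis-element-driven reporter transcripts in transiently transfected HepG2. Cells are treated 24 h; reporter mRNA is quantified by RT-PCR and capillary electrophoresis; fitting is bidirectional.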

Assay [13] concerns the target Nuclear receptor subfamily 1 group I member 3 (Homo sapiens) (UniProt Q14994). The experiment in a line: ATG_CAR_TRANS: Attagene TRANS-FACTORIAL HepG2 Assay for human Constitutive Androstane Receptor (CAR) (AID 2282969; active means hit-call score of the fitted dose curve at least 0.9, where 1 is the maximum;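 further: activators raise reporter mRNA above DMSO so AC50 marks induction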). Particulars: HepG2 Attagene TRANS-FACTORIAL CAR reporter. The gist of the method:
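Signal is reporter mRNA induction relative to DMSO, measured 24 h after dosing by RT-PCR with fluorescent primer extension and capillary electrophoresis. Human HepG2 liver cells carried transiently transfected chimeric NR-Gal4/GAL4-UAS reporter constructs.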

Assay [14] addresses Estrogen receptor (Homo sapiens) (UniProt P03372). The assay is described as follows: ATG_ERa_TRANS: Attagene TRANS-FACTORIAL HepG2 Assay for human Estrogen Receptor alpha (ERa) (AID 2282970; active means hit-call score of the fitted dose curve at least 0.9, where 1 is the maximum). Conditions: HepG2 Attagene TRANS ERa GAL4 reporter, mRNA. The gist of the method:
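Reporter mRNA induction after 24 hours, detected by fluorescent RT-PCR and capillary electrophoresis, gives the read-out. Cells are HepG2 transiently transfected with GAL4-UAS reporter transcription units responding to chimeric NR-Gal4. Activity is taken as gain of signal over DMSO baseline.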

Assay [15] concerns the target X-box-binding protein 1 (Homo sapiens) (UniProt P17861). The assay is described as follows: ATG_Xbp1_CIS: Attagene CIS-FACTORIAL HepG2 Assay for human X-box Binding Protein 1 (XBP1) (AID 2282972). Conditions: HepG2 XBP1 cis-element reporter, Attagene multiplex; actives raise or lower the signal. The gist of the method: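 Changes in reporter transcript abundance, read by RT-PCR and capillary electrophoresis, reflect endogenous transcription factor activity. Transfected HepG2 cells received compound for 24 hours; DMSO defined baseline for bidirectional analysis.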

Assay [16] is described as follows: ATG_M_19_TRANS: Attagene TRANS-FACTORIAL HepG2 Assay for M19 Transcription Factor (Internal Marker) (AID 2282974; active means hit-call score of the fitted dose curve at least 0.9, where 1 is the maximum). Conditions: HepG2 Attagene TRANS-FACTORIAL M19 internal marker reporter. In outline: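 Gain-of-signal in reporter mRNA, relative to DMSO, was scored from capillary electrophoresis fluorescence. HepG2 cells carried transiently transfected multiple reporter transcription units and were incubated with test chemicals for 24 h.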

Assay [17] in a line: ATG_GAL4_TRANS: Attagene TRANS-FACTORIAL HepG2 Assay for GAL4 (Internal Marker) (AID 2282976; active means hit-call score of the fitted dose curve at least 0.9, where 1 is the maximum). Particulars: HepG2 Attagene TRANS GAL4 internal marker reporter. In outline: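 RT-PCR/capillary electrophoresis readout of reporter mRNA. HepG2, transient MRTU transfection (GAL4-UAS reporters), 24 h compound exposure. Background-control endpoint, positive direction vs DMSO baseline.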

A short description of assay [18]: ATG_TCF_b_cat_CIS: Attagene CIS-FACTORIAL HepG2 Assay for human T-Cell-Factor with beta-catenin (TCF/b-cat) (AID 2282965). Conditions: HepG2 TCF/beta-catenin cis-reporter transcription, actives raise or lower the signal. In outline: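 Endogenous TCF/LEF activity read as reporter transcript level via RT-PCR and capillary electrophoresis fluorescence in transfected HepG2, 24 h exposure; gain or loss of signal fitted against DMSO controls.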

Assay [19] has as its target Steroid hormone receptor ERR1 (Homo sapiens) (UniProt P11474). The experiment in a line: ATG_ERRa_TRANS: Attagene TRANS-FACTORIAL HepG2 Assay for human Estrogen-Related Receptor alpha (ERRa) (AID 2282971; active means hit-call score of the fitted dose curve at least 0.9, where 1 is the maximum). Particulars: HepG2 Attagene TRANS reporter, ERRa transactivation. The gist of the method:
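Transfected HepG2, 24 h dosing, ERRa-Gal4 chimera driving GAL4-UAS reporter. Readout: reporter mRNA via RT-PCR plus capillary electrophoresis (fluorescence). Positive direction vs DMSO control.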

A short description of assay [20]: ATG_SREBP_CIS: Attagene CIS-FACTORIAL HepG2 Assay for human Sterol Regulatory Element Binding (SREBP) (AID 2282962). Particulars: HepG2 Attagene cis-factorial SREBP reporter, mRNA; actives raise or lower the signal. In outline:
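In this cis-format assay, HepG2 liver cells express reporters controlled by promoter elements responsive to native transcription factors. Exposure lasts 24 h; reporter mRNA fluorescence from capillary electrophoresis gives the signal, fitted bidirectionally against DMSO.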

Records with an inconclusive call do not appear. The source made the active and inactive calls. How the source made its calls, unless noted: active means hit-call score of the fitted dose curve at least 0.9, where 1 is the maximum; inactive means score below 0.9.

Sequence of X-box-binding protein 1 (Homo sapiens) (P17861 whole entry, looked up): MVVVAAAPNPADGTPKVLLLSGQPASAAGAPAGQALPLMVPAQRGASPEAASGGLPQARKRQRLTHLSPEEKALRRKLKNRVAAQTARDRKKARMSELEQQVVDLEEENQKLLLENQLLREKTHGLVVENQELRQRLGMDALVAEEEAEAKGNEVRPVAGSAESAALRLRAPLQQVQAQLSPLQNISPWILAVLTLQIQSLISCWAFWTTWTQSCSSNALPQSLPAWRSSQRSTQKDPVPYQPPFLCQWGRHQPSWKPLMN
Sequence of Estrogen receptor (Homo sapiens) (P03372 whole entry, looked up, the tested form may be a part): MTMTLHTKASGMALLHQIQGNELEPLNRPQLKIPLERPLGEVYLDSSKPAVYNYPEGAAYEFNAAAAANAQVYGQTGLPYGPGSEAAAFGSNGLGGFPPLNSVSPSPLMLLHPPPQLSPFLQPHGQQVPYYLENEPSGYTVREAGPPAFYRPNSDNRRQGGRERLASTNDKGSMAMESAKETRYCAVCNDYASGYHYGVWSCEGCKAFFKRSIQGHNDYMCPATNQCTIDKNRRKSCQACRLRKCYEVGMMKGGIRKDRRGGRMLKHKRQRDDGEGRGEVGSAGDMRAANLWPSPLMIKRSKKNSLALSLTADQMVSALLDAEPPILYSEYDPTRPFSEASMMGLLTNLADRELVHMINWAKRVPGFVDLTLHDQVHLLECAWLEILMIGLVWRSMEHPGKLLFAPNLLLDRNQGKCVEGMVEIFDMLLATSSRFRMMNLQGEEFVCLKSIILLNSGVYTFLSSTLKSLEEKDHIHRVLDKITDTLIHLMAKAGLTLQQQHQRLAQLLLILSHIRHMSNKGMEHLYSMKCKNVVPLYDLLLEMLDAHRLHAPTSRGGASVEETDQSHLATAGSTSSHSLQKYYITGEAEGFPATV
Sequence of Paired box protein Pax-6 (Homo sapiens) (P26367 whole entry, looked up): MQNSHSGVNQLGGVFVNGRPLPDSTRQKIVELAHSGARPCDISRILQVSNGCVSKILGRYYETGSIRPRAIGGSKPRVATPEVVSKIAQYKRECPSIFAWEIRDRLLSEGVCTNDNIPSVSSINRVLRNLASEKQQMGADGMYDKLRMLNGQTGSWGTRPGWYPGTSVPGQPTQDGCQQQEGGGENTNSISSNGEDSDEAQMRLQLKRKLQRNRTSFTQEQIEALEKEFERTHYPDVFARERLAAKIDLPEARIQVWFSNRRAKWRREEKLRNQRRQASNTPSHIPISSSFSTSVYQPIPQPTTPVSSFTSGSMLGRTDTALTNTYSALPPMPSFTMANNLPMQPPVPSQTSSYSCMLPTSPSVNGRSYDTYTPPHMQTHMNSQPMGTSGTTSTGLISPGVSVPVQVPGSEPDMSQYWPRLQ
Sequence of Transcription factor Sp1 (Homo sapiens) (P08047 whole entry, looked up): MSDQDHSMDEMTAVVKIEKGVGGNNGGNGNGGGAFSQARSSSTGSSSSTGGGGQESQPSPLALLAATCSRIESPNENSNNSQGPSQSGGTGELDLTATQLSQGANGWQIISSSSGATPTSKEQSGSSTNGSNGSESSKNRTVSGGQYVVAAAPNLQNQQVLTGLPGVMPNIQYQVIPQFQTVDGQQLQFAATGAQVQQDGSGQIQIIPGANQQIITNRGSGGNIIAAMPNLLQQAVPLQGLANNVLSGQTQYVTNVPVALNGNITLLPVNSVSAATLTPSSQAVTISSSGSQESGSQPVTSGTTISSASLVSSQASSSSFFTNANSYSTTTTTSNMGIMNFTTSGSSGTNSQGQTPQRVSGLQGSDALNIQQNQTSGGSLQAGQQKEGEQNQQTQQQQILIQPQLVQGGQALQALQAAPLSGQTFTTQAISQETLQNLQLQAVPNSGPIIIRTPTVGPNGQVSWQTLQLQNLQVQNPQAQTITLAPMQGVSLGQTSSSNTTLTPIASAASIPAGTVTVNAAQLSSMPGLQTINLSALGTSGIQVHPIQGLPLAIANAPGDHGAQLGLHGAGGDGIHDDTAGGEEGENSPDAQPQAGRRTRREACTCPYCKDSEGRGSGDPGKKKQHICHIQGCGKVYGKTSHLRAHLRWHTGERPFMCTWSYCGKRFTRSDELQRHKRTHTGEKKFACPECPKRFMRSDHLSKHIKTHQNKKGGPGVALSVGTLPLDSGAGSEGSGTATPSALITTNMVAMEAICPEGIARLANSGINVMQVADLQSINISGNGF
Sequence of Signal transducer and activator of transcription 3 (Homo sapiens) (P40763 whole entry, looked up): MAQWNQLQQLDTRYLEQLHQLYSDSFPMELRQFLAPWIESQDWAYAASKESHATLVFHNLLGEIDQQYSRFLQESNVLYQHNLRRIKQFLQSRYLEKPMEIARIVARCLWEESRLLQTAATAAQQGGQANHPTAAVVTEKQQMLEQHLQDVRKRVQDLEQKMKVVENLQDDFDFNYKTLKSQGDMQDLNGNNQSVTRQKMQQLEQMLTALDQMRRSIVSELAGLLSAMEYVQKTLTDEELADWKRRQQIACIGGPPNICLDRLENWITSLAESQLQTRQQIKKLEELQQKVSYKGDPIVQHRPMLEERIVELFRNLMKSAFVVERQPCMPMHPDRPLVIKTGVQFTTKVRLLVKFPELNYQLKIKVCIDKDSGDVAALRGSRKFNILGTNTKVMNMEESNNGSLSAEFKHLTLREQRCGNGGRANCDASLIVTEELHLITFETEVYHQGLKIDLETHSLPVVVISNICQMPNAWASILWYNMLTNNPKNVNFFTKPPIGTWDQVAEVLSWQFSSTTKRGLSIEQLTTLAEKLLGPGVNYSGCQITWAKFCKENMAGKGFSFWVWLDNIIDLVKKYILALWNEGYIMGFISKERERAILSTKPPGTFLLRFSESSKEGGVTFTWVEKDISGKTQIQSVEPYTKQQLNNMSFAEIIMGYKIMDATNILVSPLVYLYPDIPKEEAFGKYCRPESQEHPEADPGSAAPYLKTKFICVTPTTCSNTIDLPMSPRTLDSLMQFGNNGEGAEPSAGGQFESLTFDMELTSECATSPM
Sequence of Nuclear receptor subfamily 1 group I member 3 (Homo sapiens) (Q14994 whole entry, looked up, the tested form may be a part): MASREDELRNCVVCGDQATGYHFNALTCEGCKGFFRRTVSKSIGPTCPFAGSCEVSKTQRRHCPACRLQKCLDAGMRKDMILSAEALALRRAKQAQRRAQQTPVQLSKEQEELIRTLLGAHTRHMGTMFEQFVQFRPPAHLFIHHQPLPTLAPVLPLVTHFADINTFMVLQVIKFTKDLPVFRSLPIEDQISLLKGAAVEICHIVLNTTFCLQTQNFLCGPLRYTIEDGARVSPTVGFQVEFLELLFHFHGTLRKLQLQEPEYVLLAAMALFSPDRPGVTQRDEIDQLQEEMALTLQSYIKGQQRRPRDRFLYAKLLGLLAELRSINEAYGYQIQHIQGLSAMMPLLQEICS
Sequence of Steroid hormone receptor ERR1 (Homo sapiens) (P11474 whole entry, looked up, the tested form may be a part): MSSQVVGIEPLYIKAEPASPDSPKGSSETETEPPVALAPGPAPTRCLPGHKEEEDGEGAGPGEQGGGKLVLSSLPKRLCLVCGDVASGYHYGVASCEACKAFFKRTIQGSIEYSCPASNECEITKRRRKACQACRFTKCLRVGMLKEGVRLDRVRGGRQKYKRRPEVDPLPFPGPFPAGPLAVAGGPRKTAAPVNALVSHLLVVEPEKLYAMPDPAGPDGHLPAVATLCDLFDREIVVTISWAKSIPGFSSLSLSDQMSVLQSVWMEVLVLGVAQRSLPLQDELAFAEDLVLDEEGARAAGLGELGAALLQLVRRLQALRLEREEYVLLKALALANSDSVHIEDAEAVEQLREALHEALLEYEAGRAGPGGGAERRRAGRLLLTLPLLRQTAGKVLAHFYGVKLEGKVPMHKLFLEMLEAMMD

Turning to `CCC(C)(CCCC(C)C)OC(C)=O` (stereo not drawn), the outcome in [1], in assay [2], in assay [3], in [4], in assay [5] and in assay [6] was inactive. Besides, the compound was classed as inactive in assay [7], in [8], in assay [9], in assay [10], in [11] and in [12]. Also, the outcome in assay [13], in [14], in assay [15], in assay [16] and in assay [17] was inactive.
On to `CCCCCCCCCCCCOCCOS(=O)(=O)O`, for which the outcome in assay [1], in assay [2], in assay [4], in [5], in [6] and in assay [7] was inactive. Further, the call in [8], in assay [9], in assay [18], in assay [10], in assay [11] and in assay [12] was inactive. For the same compound, the result in assay [19] and in assay [15] was inactive. Moreover, in assay [3], the AC50 is 14.2 µM (active).
As for `CCCc1ccc(O)cc1`, the result in assay [1], in assay [2], in [3], in [4], in assay [5] and in [6] was inactive. For the same compound, the compound was called inactive in assay [7], in assay [9], in assay [18], in assay [10], in assay [11] and in assay [12]. The result in assay [15] and in assay [16] was inactive. Further, the concentration at half-maximal activity (AC50) in [14] is 12 µM (active).
Consider `O=Cc1ccccc1O`, for which the result in [1], in [2], in assay [4], in assay [6], in assay [7] and in assay [20] was inactive. Besides, the compound was called inactive in [8], in assay [9], in assay [10], in assay [11], in [12] and in [13]. Further, the call in assay [15] and in assay [16] was inactive. For the same compound, the AC50 in [3] was 100 µM (active); in assay [5], 76.3 µM (active).
As to `C=C(C)C(=O)OCCN(C)C`, the outcome in assay [1], in [2], in [3], in assay [4], in [5] and in assay [6] was inactive. In addition, the outcome in [7], in assay [20], in assay [9], in [18], in assay [10] and in assay [12] was inactive. The call in assay [14], in assay [15], in assay [16] and in [17] was inactive.
Consider `CN1CCc2cccc3c2[C@H]1Cc1ccc(O)c(O)c1-3`, for which the outcome in [1], in [2], in assay [6], in assay [7], in assay [8] and in assay [9] was inactive. Also, the compound was classed as inactive in assay [18], in [11], in assay [12], in [14] and in assay [15]. Further, the AC50 in [3] is 1.26 µM (active); in assay [20], 13.3 µM (active); in assay [10], 8.44 µM (active).
For the compound `C=C1CC/C=C(\C)CC[C@@H]2[C@@H]1CC2(C)C`, the result in assay [1], in [2], in assay [5], in assay [6], in [20] and in assay [9] was inactive. Moreover, the outcome in assay [10], in [11], in assay [12], in [13], in [19] and in assay [15] was inactive. Besides, in [17], the compound was called inactive. Moreover, the values for the AC50 in [3] and in assay [14] were 26.6 µM (active) and 14.3 µM (active), respectively.
